According to PubChem BioAssay (NCI):
The panel holds about 83,000 compounds, 20% with a hit somewhere; the sample as a whole holds those more often.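 A percent growth of 40 corresponds to 60% growth inhibition; 0 means no net growth; -100 means all cells died. Active threshold: below 10.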 Unmarked numbers belong to inactive results. Active and inactive are the calls of the source.

Tests used:
Assay in all cases: NCI-60 one-dose screen, 48 h (100 = growth as untreated, 0 = no growth, -100 = all killed)
Settings in all cases: 10 µM
[1] = system: NCI-H23 lung
[2] = system: NCI-H226 lung
[3] = system: NCI-H322M lung
[4] = system: HOP-62 NSCLC
[5] = system: NCI-H460 lung
[6] = system: HOP-92 NSCLC
[7] = system: NCI-H522 lung
[8] = system: A549/ATCC NSCLC
[9] = system: 786-0 renal
[10] = system: COLO 205 colon
[11] = system: DU-145 prostate
[12] = system: K-562 leukemia
[13] = system: MALME-3M melanoma
[14] = system: MDA-MB-231 breast
[15] = system: RXF 393 renal
[16] = system: SF-268 CNS
[17] = system: SF-295 CNS
[18] = system: SF-539 CNS
[19] = system: UACC-257 melanoma
[20] = system: M14 melanoma

Row | Structure (SMILES) | growth [1] | growth [2] | growth [3] | growth [4] | growth [5] | growth [6] | growth [7] | growth [8] | growth [9] | growth [10] | growth [11] | growth [12] | growth [13] | growth [14] | growth [15] | growth [16] | growth [17] | growth [18] | growth [19] | growth [20]
1 | CO[C@@H]1CSSC1Cn1nc(-c2ccc(Oc3ccccc3)cc2)c2c(N)ncnc21 (stereo not given in full) | 46.4% | 31.1% | 63% | 86.4% | 16.5% | 35.9% | 1.33% (active) | 35.7% | 45.3% | 52% | 49.8% | 4.87% (active) | 8.55% (active) | 52.1% | 28.8% | 39.5% | 47.8% | 44.1% | 10.9% | -90.6% (active)
2 | COc1ccc(C(=O)Nc2ccc(-c3ccc4c(c3)NC(=O)/C4=C\c3ccc[nH]3)cc2)cc1 | 41.5% | -4.15% (active) | 86.6% | 63.1% | 14.9% | 97.5% | 64.2% | 74.4% | 20.4% | 48.1% | -25.7% (active) | 67.5% | 50.9% | 25.6% | 8.7% (active) | 0.17% (active) | -76.1% (active) | 76.8% | 77.5% | 28.1%
3 | COC(=O)C(Cc1ccc(O)c(O)c1)NC(=O)C(CSC/C=C(\C)CCCC(C)CCCC(C)CCCC(C)C)NC(C)=O (stereo not given) | 31.1% | 30.3% | 67.1% | 26.5% | 18.9% | 18.5% | -85.6% (active) | 18.9% | 51.4% | 3.84% (active) | 75.5% | 5.33% (active) | 87.4% | 38.1% | 48.3% | 27.6% | 1.8% (active) | -34.7% (active) | 56.4% | 13.9%
4 | N#Cc1c(NC(=O)c2ccc(C(O)(C(F)(F)F)C(F)(F)F)cc2)sc2c1CCC(=O)C2 | -81% (active) | -57.2% (active) | 19.1% | -17% (active) | 7.12% (active) | -55.7% (active) | -71.2% (active) | 9.39% (active) | -47.7% (active) | -89.3% (active) | 15.5% | -10.8% (active) | -92.5% (active) | -89.7% (active) | -89% (active) | -9.56% (active) | -97% (active) | -96.2% (active) | -61.6% (active) | -68% (active)
5 | COc1ccc([C@H]2C(C(=O)c3ccc(Cl)cc3)C3(N[C@@H]2c2ccccc2)C(=O)Nc2ccc(Br)cc23)cc1 (stereo not given in full) | -47.4% (active) | -42.5% (active) | 21.6% | -8.82% (active) | -44.4% (active) | -20.6% (active) | 6.07% (active) | 17.3% | -17.5% (active) | -92% (active) | 17% | 5.88% (active) | -7.99% (active) | -58.3% (active) | -72.9% (active) | 18.9% | -60.2% (active) | -21.5% (active) | 17% | 16.1%
6 | COc1ccc([C@H]2C(C(=O)c3ccc(Cl)cc3)C3(N[C@@H]2c2ccccc2)C(=O)Nc2ccc(Cl)cc23)cc1 (stereo not given in full) | -56.2% (active) | -56.4% (active) | 20% | -57.2% (active) | -11.7% (active) | -26.7% (active) | -1.74% (active) | 18.2% | -12% (active) | -89.5% (active) | 14.6% | 3.72% (active) | -10.6% (active) | -68.3% (active) | -64.3% (active) | 20.2% | -63.2% (active) | -46.1% (active) | 9.2% (active) | 11%
7 | CN1CCCN(Cc2ccc(C(=O)Nc3cccc(Nc4ccc5cc(O)ccc5n4)c3)cc2C(F)(F)F)CC1 | 68.8% | 103% | 89.1% | 95.9% | 27.7% | 53.3% | 80.3% | 64.7% | 8.41% (active) | 63.2% | 73.7% | 14.8% | 51% | 34.9% | 60.8% | 62.5% | -68.5% (active) | 41.8% | 59.8% | 47.2%
8 | COc1cccc(/C=N/NC(=O)c2ccc3nc(-c4ccc(Cl)cc4)[nH]c3c2)c1O | -95.2% (active) | -85.8% (active) | -81.6% (active) | -91.9% (active) | -84.4% (active) | -85.2% (active) | -83% (active) | -76.8% (active) | -90.3% (active) | -88.8% (active) | -96.1% (active) | -37.2% (active) | -96.3% (active) | -72.8% (active) | -96.5% (active) | -79% (active) | -91.3% (active) | -99% (active) | -83.8% (active) | -79.5% (active)
9 | COc1ccc2nc(Nc3cccc(NC(=O)c4ccc(CN5CCN(C)CC5)c(C(F)(F)F)c4)c3)ccc2c1 | -94.9% (active) | -46.9% (active) | -64% (active) | -77.6% (active) | -84.5% (active) | -57% (active) | -85.7% (active) | -54.7% (active) | -55.3% (active) | -90.3% (active) | -32.8% (active) | -70.8% (active) | -91.8% (active) | -82.7% (active) | -75.7% (active) | -55.2% (active) | -97.7% (active) | -99.8% (active) | -83.9% (active) | -50.1% (active)
10 | Nc1cccnc1/C=N/NC(=S)NCCNC(=O)c1ccc(-n2nc(-c3ccccc3O)nc2-c2ccccc2O)cc1 | -1.31% (active) | 2.65% (active) | 19.3% | 22.1% | 37.6% | -2.21% (active) | 4.39% (active) | 15% | -1.51% (active) | 15.1% | 27.9% | 7.44% (active) | 14.3% | 19.8% | -10.6% (active) | 32.8% | -6.19% (active) | -23.2% (active) | 7.34% (active) | -39% (active)
11 | COc1ccc(C(=O)NC(=S)N2CCN(c3ncnc4c3cnn4-c3ccccc3)CC2)cc1 | 60% | 9.11% (active) | 66.8% | 31.9% | 55.8% | 32% | 41.2% | 58.8% | 82.8% | 79.7% | 79.9% | 62.7% | 57.8% | 80.2% | 49.9% | 63.8% | 57.8% | 32.3% | 54.4% | 63.1%
12 | O=c1cc(-c2ccccc2)oc2cc(OCCCCNCc3ccccc3)cc(O)c12 | -73.7% (active) | 59.6% | 57.5% | 61% | -73.9% (active) | 31.8% | 34.2% | 49.3% | -68.2% (active) | -91.8% (active) | 27.6% | -17.6% (active) | -92.6% (active) | -12.4% (active) | -79.8% (active) | 43.6% | -93.5% (active) | -96.2% (active) | -35.6% (active) | -75.9% (active)
13 | COc1cc2c(c(OC)c1OC)C(=O)CC(c1cccc(NC(=O)c3cccc(N)c3)c1)O2 (stereo not given) | 91.1% | 86.7% | 91% | 100% | 79.2% | 74% | 61% | 85.3% | 91.9% | 102% | 83% | 47.5% | 78.8% | 68.3% | 100% | 81.7% | 92.8% | 95.3% | 93.4% | 96.5%
14 | COc1ccc(N(C)c2cc(C#N)nc3ccccc23)cc1N | 9.56% (active) | 25.4% | 47.9% | 36.2% | 0.907% (active) | 58.1% | -25.9% (active) | 17.8% | 22.6% | -76.8% (active) | 20.3% | 10.7% | 62.1% | 12.2% | 57.2% | 22% | 15.8% | -23.7% (active) | 63.3% | 26.5%
15 | CC1=C2C(=C[C@@](C)(COCOCCCl)[C@@H]2O)C(=O)[C@](C)(O)C12CC2 | -81.7% (active) | -39.2% (active) | -18.2% (active) | -51.1% (active) | -11% (active) | -14.6% (active) | -74.4% (active) | -1.86% (active) | -36.2% (active) | -73.7% (active) | -11.1% (active) | 8.32% (active) | -84.9% (active) | -44.7% (active) | -78.4% (active) | -9.66% (active) | -30.2% (active) | -65% (active) | -30.3% (active) | -16% (active)
